For 40 sequences, PBM binding z-score results are on record in the supplement of paper PMC6555819.

One test relates to PPARg:RXRa (NR concentration 180 nM, RXRa partner concentration 90 nM). In words: PBM binding z-score (relative to random genomic background probes); higher = stronger binding; sequences stand for … in GC…GCGATTGACAGCGTAGAATGAAGG
The gist of the method: (§1)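 Binding z-scores were set against random background probes. The data came from custom Agilent 4×180K protein-binding microarrays carrying double-stranded probes with 34-nt variable regions, incubated 1 h with ligand-free nuclear receptor dimers. Partner-specific antibodies detected binding, and scanned fluorescence was regression-normalized.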
As for CAGAGTAGGTTATGGGGCATTCAGGCAACGGTGA, the PBM binding z-score is 4.39.
TGAATGAGGTTAAACATCAGGGAACGTGGCGTCG showed a PBM binding z-score of 2.33.
On the same count and under the same terms, as for TAGCCTAGGTCATGGGCCCGTATACCACGCGAAC, the figure is 3.44; as for ACTCGGAGGACTAAGGTCAGAGCTACGCCAGTGA, 1.93.
In turn, CAAACTAGGTCAAGAAAGGTCAAAGTCGAATGAC returned a PBM binding z-score of 8.96.
Still for that read-out and setting: as for CCGACTAGGGCATAAGGTTACCATAAGCCAGCCC, the figure is 2.8.
Same read-out and setting: for TGTCAAAGTTCAAAGGTAACGTGAGTATCCACAC the value was 8.97; for GCTTGTAGATCAAGGTTAAGCAAGACTAAGCTAA, 1.05; for ACAGACAGGTGATGAAAGTAACTCAGGCTATCAT, 0.596.
AACTCTAGGTAAAGATAGTTCAGTGAATGCAAAT had a PBM binding z-score of 0.601.
Same read-out and setting: for CGAACGAGGGCATGAGTTGTTAGCAAATGCCGAT the value was 1.08; for TCTTGTACATCAGCAGGTTAAGAAAGCTGGCCAA, -0.203.
Sequence TCTGCTAGGTAAGTTGGTCAGCTAACGAGCTGCC had a PBM binding z-score of -0.748.
The sequence ACTATTAGTTGACTTAGGGCAACCCATACGACGC yielded a PBM binding z-score of 1.03.
Still for that read-out and setting: for GCTCGGAGGACAAGGCCAGAGCTTTGTCCGTAGA the value was -1.44; for GGAACGAGGGCACAGTTGATAGCATCTGTCGACG, 3.25.
Still for that read-out and setting: for TAGCCTAGGTCATTCAGGTGCCAGTATAGAAAGC the value was 1.87.
The same measure, in the same setting: for ATACCAAGGGGATCGTGAGGTCGTTGATACTAAC the value was 0.267; for ATATGTAGGTTATCGGGTCATTCAATTTGCGCAT, 7.6.
The sequence TCGAGTAGGTTAGACGGGGCATTCAGCCAACATA registered a PBM binding z-score of 0.118.
In turn, CAAACTAGGTCTAAGGTCAAAGTCGAGCCAACCA yielded a PBM binding z-score of 10.5.
Still for that read-out and setting: as for ATATGTAGGTAAGCTGGGGTCATTCAGACTAGGC, the figure is 4.31.
Still for that read-out and setting: for CGGACTAGGTCAAGGACAGTGAATCTCCGCACGC the value was 5.95.
TCGAGTAGGTTAGTGGCATTCAGAATGGCGTCGA gave a PBM binding z-score of -0.294.
Same read-out and setting: as for CCAGCTAGGTCATGGTCAGCTAATCTACAGTATG, the figure is 2.98; as for ACTATAAGTTGAGACGAGGGCAACCGATAGGTTG, 1.01; as for TCTTGTTGATCAACAGGAGGTTAAGAAAGATCGA, -0.165.
With CAAACTAGGTCGCGAAAGGTCAAAGTCGAATGAC, the PBM binding z-score turned out to be 7.96.
For the sequence GGAACGAGGGCAAAGTTGATAGCATCTGTCGACG, the PBM binding z-score came out at 6.65.
CGTCCAAGGTCAATGTCAGTGAAAGAGACTCGAA displayed a PBM binding z-score of 4.26.
Turning to ACAATGAGGTTAAGATCAGGGAAACAGAATACAT, the PBM binding z-score was determined as 2.06.
On the same count and under the same terms, as for ACTTACGGGTCAACGAGGTTATAGAACGCGTATA, the figure is 5.23; as for TCTAGTTGGTCAAAGGTCACTCACTCGAAATGCG, 11.5.
Still for that read-out and setting: for TCTCGTTGGTCAAAGGTCACACACTCGAAATGCG the value was 9.51; for TCTGCTGGGTCAGTTGGTCAGCTAACGAGCTGCC, 0.0356.
The sequence GCGACTGGGGCATCAGCAGGTTCCCATAACTTAA showed a PBM binding z-score of 0.29.
In turn, CCTAGTGGGCCAAAAAGGTCATTGATGCCGATAA displayed a PBM binding z-score of 3.16.
In turn, TAGCCTAGGTCATACGGGCCAGTATAGTGTCGGC returned a PBM binding z-score of 2.18.
The same measure, in the same setting: for CCGACTGGGGCATAAAGGTTACCATACCATCCGG the value was 3.04.
Still for that read-out and setting: for CCTGCTGGGCCATTCAGAGGTCATTGATCATATG the value was 0.755.

The subject of a further test is PPARg:RXRa 270nM:90nM, anti-RXR (NR concentration 270 nM, RXRa partner concentration 90 nM). The test is described as above. In a few lines:
as §1
Sequence CAGAGTAGGTTATGGGGCATTCAGGCAACGGTGA displayed a PBM binding z-score of 5.4.
The same measure, in the same setting: for TGAATGAGGTTAAACATCAGGGAACGTGGCGTCG the value was 2.74; for TAGCCTAGGTCATGGGCCCGTATACCACGCGAAC, 3.32; for ACTCGGAGGACTAAGGTCAGAGCTACGCCAGTGA, 2.96.
On the same count and under the same terms, as for CAAACTAGGTCAAGAAAGGTCAAAGTCGAATGAC, the figure is 7.74.
The sequence CCGACTAGGGCATAAGGTTACCATAAGCCAGCCC returned a PBM binding z-score of 3.77.
The same measure, in the same setting: as for TGTCAAAGTTCAAAGGTAACGTGAGTATCCACAC, the figure is 7.93.
On the same count and under the same terms, as for GCTTGTAGATCAAGGTTAAGCAAGACTAAGCTAA, the figure is 1.94; as for ACAGACAGGTGATGAAAGTAACTCAGGCTATCAT, -0.0784.
AACTCTAGGTAAAGATAGTTCAGTGAATGCAAAT gave a PBM binding z-score of 0.353.
The same measure, in the same setting: as for CGAACGAGGGCATGAGTTGTTAGCAAATGCCGAT, the figure is 1.21.
The same measure, in the same setting: as for TCTTGTACATCAGCAGGTTAAGAAAGCTGGCCAA, the figure is 1.47; as for TCTGCTAGGTAAGTTGGTCAGCTAACGAGCTGCC, 0.411.
Same read-out and setting: as for ACTATTAGTTGACTTAGGGCAACCCATACGACGC, the figure is 0.234.
GCTCGGAGGACAAGGCCAGAGCTTTGTCCGTAGA: the PBM binding z-score is -1.18.
The same measure, in the same setting: for GGAACGAGGGCACAGTTGATAGCATCTGTCGACG the value was 3.63.
As to TAGCCTAGGTCATTCAGGTGCCAGTATAGAAAGC, the PBM binding z-score came out at 2.27.
ATACCAAGGGGATCGTGAGGTCGTTGATACTAAC: the PBM binding z-score is -0.0276.
On the same count and under the same terms, for ATATGTAGGTTATCGGGTCATTCAATTTGCGCAT the value was 6.31; for TCGAGTAGGTTAGACGGGGCATTCAGCCAACATA, 0.993.
Consider CAAACTAGGTCTAAGGTCAAAGTCGAGCCAACCA, for which the PBM binding z-score is 9.19.
ATATGTAGGTAAGCTGGGGTCATTCAGACTAGGC gave a PBM binding z-score of 4.65.
CGGACTAGGTCAAGGACAGTGAATCTCCGCACGC registered a PBM binding z-score of 5.25.
The sequence TCGAGTAGGTTAGTGGCATTCAGAATGGCGTCGA came in with a PBM binding z-score of 0.534.
The sequence CCAGCTAGGTCATGGTCAGCTAATCTACAGTATG had a PBM binding z-score of 3.29.
Still for that read-out and setting: for ACTATAAGTTGAGACGAGGGCAACCGATAGGTTG the value was 0.487; for TCTTGTTGATCAACAGGAGGTTAAGAAAGATCGA, 1.01; for CAAACTAGGTCGCGAAAGGTCAAAGTCGAATGAC, 6.66.
The same measure, in the same setting: for GGAACGAGGGCAAAGTTGATAGCATCTGTCGACG the value was 7.24; for CGTCCAAGGTCAATGTCAGTGAAAGAGACTCGAA, 4.46; for ACAATGAGGTTAAGATCAGGGAAACAGAATACAT, 1.68.
The same measure, in the same setting: for ACTTACGGGTCAACGAGGTTATAGAACGCGTATA the value was 5.55.
Turning to TCTAGTTGGTCAAAGGTCACTCACTCGAAATGCG, the PBM binding z-score amounted to 10.
In turn, TCTCGTTGGTCAAAGGTCACACACTCGAAATGCG gave a PBM binding z-score of 8.55.
On to TCTGCTGGGTCAGTTGGTCAGCTAACGAGCTGCC, for which the PBM binding z-score is 1.6.
On the same count and under the same terms, for GCGACTGGGGCATCAGCAGGTTCCCATAACTTAA the value was 0.35; for CCTAGTGGGCCAAAAAGGTCATTGATGCCGATAA, 3.97; for TAGCCTAGGTCATACGGGCCAGTATAGTGTCGGC, 2.57.
Same read-out and setting: as for CCGACTGGGGCATAAAGGTTACCATACCATCCGG, the figure is 3.77; as for CCTGCTGGGCCATTCAGAGGTCATTGATCATATG, 1.86.
